Source: PubChem BioAssay (The Scripps Research Institute Molecular Screening Center)
CHO-K1 Ca antag – nonselective inhibitor or artifact in parental CHO-K1 cells; AID 602250; 360,000 compounds, 0.6% hits; inhibition, % at 3 µM; ATP-induced calcium, Fluo-8 fluorescence;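 active = inhibition above a per-plate cutoff, the plate's mean sample inhibition plus 3 SD, cut at about 24% in these data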;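 note: 0% = DMSO plus EC80 ATP and 100% = DMSO alone without ATP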
CHRM1 antagonist – human M1 muscarinic receptor antagonists, primary screen, CHO-K1 cells, Fluo-8 calcium fluorescence, 1536-well | Muscarinic acetylcholine receptor M1 (Homo sapiens), P11229 | CHO-K1 hM1, ACh EC80 antagonist | inhibition, % at 3 µM | 360,000 compounds, 1.3% hits | AID 588852, 2011;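 active = percent inhibition above its own plate's cutoff, namely the mean of that plate's compound wells plus 3 SD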;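 note: peak over basal fluorescence ratio during 140 s after agonist addition; 0% = ACh EC80 plus DMSO and 100% = DMSO alone without agonist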
Target sequence (P11229 whole entry, looked up): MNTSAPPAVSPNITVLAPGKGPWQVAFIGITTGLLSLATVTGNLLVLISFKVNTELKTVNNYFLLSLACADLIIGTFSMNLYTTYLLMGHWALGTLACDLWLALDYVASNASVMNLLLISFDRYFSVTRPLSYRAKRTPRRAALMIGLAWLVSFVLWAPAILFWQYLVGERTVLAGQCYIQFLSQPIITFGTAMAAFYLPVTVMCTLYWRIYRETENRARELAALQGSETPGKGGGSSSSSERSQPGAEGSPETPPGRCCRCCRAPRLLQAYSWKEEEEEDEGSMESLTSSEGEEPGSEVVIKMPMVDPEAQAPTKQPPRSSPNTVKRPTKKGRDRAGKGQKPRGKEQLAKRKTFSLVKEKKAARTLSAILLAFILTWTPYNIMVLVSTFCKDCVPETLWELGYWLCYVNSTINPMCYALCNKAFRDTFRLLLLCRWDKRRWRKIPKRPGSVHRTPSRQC
CHO-K1 Ca ag – counter-screen for M1 agonists: effect in parental CHO-K1 cells. Fluo-8 calcium fluorescence; scaled to maximal ATP response, vehicle zero. activation, % at 3 µM. AID 602248, 2012. 360,000 compounds, 0.48% hits; in the data active = activation above about 15%;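 note: untransfected CHO-K1 host cells lacking M1 receptor as counterscreen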
CHO-K1 Ca PAM – nonselective calcium activators in parental CHO-K1 cells, primary screen, counter-screen for M1 PAM project, cell-based, Fluo-8 calcium fluorescence, full deck, 1536-well; AID 602247, 2012; 360,000 compounds, 0.02% hits; ATP EC20; 0% at ATP EC20, 100% at ATP max; activation, % at 3 µM;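 active = activation above the run cutoff, the mean activation of all test compounds plus 3 SD, cut at about 40% in these data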;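 note: peak over basal fluorescence ratio in a 140 s read after ATP addition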
CHRM1 agonist – human M1 muscarinic receptor agonists, primary screen, Fluo-8 calcium fluorescence, CHO-K1 cells, HTS; CHO-K1 hM1, agonist mode; 0% DMSO, 100% acetylcholine EC100; activation, % at 3 µM; 360,000 compounds, 0.33% hits;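 active = activation above the run's mean compound activation plus 3 SD, cut at about 16% in these data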;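 note: peak over basal fluorescence ratio within a 140 s kinetic read after compound addition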
M1 PAM – human M1 muscarinic receptor positive allosteric modulators, primary screen, CHO-K1 cells, Fluo-8 calcium fluorescence, 1536-well; Muscarinic acetylcholine receptor M1 (Homo sapiens), P11229; 360,000 compounds, 0.088% hits; AID 588819, 2011; CHO-K1 hM1, ACh EC20; 0% = ACh EC20, 100% = maximal ACh; activation, % at 3 µM; in the data active = activation above about 19%, passing the limit was not always enough
Active calls of the source: *; / = no result given. Shown are actives, neighbours in structure and some others; about 2.3% of the full set was active somewhere.

SMILES	CHO-K1 Ca antag	CHRM1 antagonist	CHO-K1 Ca ag	CHO-K1 Ca PAM	CHRM1 agonist	M1 PAM
CC(C)(C)c1ccc(CC(=O)N2CCC2(C)C(=O)NS(=O)(=O)c2ccccc2Cl)cc1 (stereo not drawn)	-10	-18	0	-6	1	10
COc1cccc2cc(C(=O)C3=C(O)C(=O)N(CCN4CCOCC4)C3c3cccc(Cl)c3)oc12 (stereo not drawn)	27*	-11	-1	8	5	18
COc1cc(C(O)c2nc(-c3csc4ccccc34)cs2)ccc1F (stereo not drawn)	-6	-15	1	16	-4	5
COc1ccccc1C(CNC(=O)CN1C(=O)NC(C)(c2ccc3ccccc3c2)C1=O)N1CCCC1 (stereo not drawn)	-19	65*	1	20	-8	-27
CN1CCN(C(=O)N2c3ccccc3C=Cc3ccccc32)CC1	1	94*	0	2	-5	-24
O=C(CC[C@H]1O[C@@H](n2cnc3c(NC(=O)c4ccccc4)ncnc32)[C@H](O)[C@@H]1O)NCC1CCN(Cc2ccccc2)CC1	24*	3	1	0	-12	-1
Cc1ccccc1NC(=O)CSc1nn2c(=O)c(C)nnc2s1	2	-1	0	-11	-4	7
OC(CC#CCN1CCCCC1)(c1ccccc1)c1ccccc1	-8	97*	2	13	-7	-29
Cc1nc2sccn2c(=O)c1S(=O)(=O)NCC1CCN(Cc2ccccc2Cl)CC1	-17	39*	1	17	-14	-36
CNCCCC1Sc2ccccc2Oc2ccccc21 (stereo not drawn)	19	33*	1	-8	-6	-22
COCc1c(C(=O)OCC(=O)N(C)C2CCS(=O)(=O)C2)oc2ccccc12 (stereo not drawn)	-6	36*	0	-1	-9	-19
CCCN1C2CCCC1CC(NC(=O)c1ccccc1OCC)C2 (stereo not drawn)	-7	20	0	18	-5	-9
CCc1nc2ccc(C(=O)Nc3cc(-c4ccccc4)ccc3OC)cn2c1N(CCN(C)C)CC1CC1	12	22	0	-8	7	-9
Cc1nn(C(C)C(=O)NCCc2ccco2)c(=O)c2nn(-c3ccccc3)c(C)c12 (stereo not drawn)	-13	19	0	21	-1	31*
O=C(Nc1ccccc1)Nc1cc(Cl)cc(Cl)c1	24*	28	10	4	2	-12
CC1=C([N+](=O)[O-])C(c2ccccc2Cl)NC(=O)N1C (stereo not drawn)	-10	-10	17*	23	1	9
CC(C)NC(=O)c1ccc2c(=O)n(C3CCCC3)c(=S)[nH]c2c1	4	-7	0	3	-4	9
CCOC(=O)N1CCC(N2CCN(S(=O)(=O)c3ccc(Cl)cc3)CC2)CC1	-4	-1	2	22	39*	-15
CC(C)CNCC(=O)N1c2ccccc2Sc2ccccc21	-2	93*	1	15	-6	-22
CC(CNC(=O)c1ccc(NC2=NC3CS(=O)(=O)CC3S2)cc1)c1ccccc1 (stereo not drawn)	-7	-14	1	18	-2	8
COc1ccc(C(=O)C2CCCN(Cc3nc4ccccc4nc3C)C2)cc1OC (stereo not drawn)	-11	2	0	0	-7	0
O=c1c(O)c(-c2cccs2)oc2ccc(Cl)cc12	21	62*	77*	-11	144*	-35
Cc1cc(S(=O)(=O)c2ccc(Cl)cc2)nc(S(=O)(=O)c2ccc(Cl)cc2)c1C#N	21	23	1	-13	-2	-8
CCCCCCCCN1C(=O)[C@H](CC(=O)N2CCN(C(=O)C3CC3)CC2)C[C@@]2(C(=O)OCC)CCCC=C12	-10	/	1	6	/	/
CC1(OC(=O)C2CCCC2)C(=O)C=C2C=C(c3ccsc3)N(C3CCCCC3)C=C2C1=O (stereo not drawn)	6	10	0	-6	-4	-12
O=C(C1CCC(CNS(=O)(=O)c2cccc3nsnc23)CC1)N1CC=C(c2ccccc2)CC1 (stereo not drawn)	26*	23	1	-10	-2	-6
Cc1cc(NC(=O)C2CC(=O)N(c3cccc(Cl)c3)C2)no1 (stereo not drawn)	3	-5	16*	9	-5	2
